# Source: PubChem BioAssay (National Center for Advancing Translational Sciences (NCATS))
# Most compounds without a hit are left out; they make up all but 0.44% or so of the library.
# HBB splice mod = modulators of hemoglobin beta chain splicing | HBB splicing reporter cell assay, activation; EGFP reporter with mutant IVS2-654 intron; response scale: normalised to 500 nM splice-correcting PNA | Potency, µM (highest dose often 46.1 µM), for the others: top-dose activation, usual class: activators | actives 0.06% (n = 65,000) | AID 925; also: potency is read from the fitted curve at half-maximal effect; 0% is about no effect
#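 Compounds were applied for 2 days to HeLa EGFP-654 cells, 500/well in Optimem with 2% FCS. The reporter's EGFP is disrupted by mis-splicing of beta-globin intron IVS2-654. Readout: summed well GFP fluorescence from 488 nm laser scanning; reference was 500 nM antisense […] 654 PNA.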
# Hsp90 Hop PPI = changes Hsp90-Hop TPR2A binding signal, up or down. AlphaScreen TPR2A-His6 binding biotin-Hsp90 C-terminal peptide. Potency, µM (series often up to 57 µM), inactives show at the top dose activity change, negative = inhibition. actives 0.44% (n = 71,000); active = well fitted curve in either direction with a large enough effect; inconclusive = small, poorly fitted or top-dose-only effect, or another doubt; also: potency is read from the fitted curve at half-maximal effect; % is scaled to controls: 0 for no effect and ±100 for the full control effect
# Ub-GFP proteasome = proteasome inhibitors stabilizing ubiquitin-GFP reporter | Ubiquitin-GFP reporter cells, proteasome inhibition, GFP fluorescence; response scale: untreated = 0%, 10 µM MG-132 = 100% | Potency, µM (titrated, usually from 45.9 µM), for the others: at the highest dose activation (GFP accumulation), hits mostly activators | 67,000 tested, under 10 active; active = well fitted activation curve with a large enough effect, not every such curve was filed as active; inconclusive = small, poorly fitted or top-dose-only effect, or another doubt; inactive = no such curve, though single readings can be large or run the other way; also: potency is read from the fitted curve at half-maximal effect
#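 Reporter cells (U2OS, ubiquitin-G76V-GFP fusion) are plated overnight, then treated 4 hr at 37 °C with compound titrations from 46 uM down to 2.9 nM. Activity is scaled against untreated cells and 10 uM MG-132.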
# USP2a inh = blocks human ubiquitin-specific protease USP2a. O75604. USP2a enzymatic assay, qHTS inhibition. Potency, µM (titrated, usually from 38.3 µM), without a hit: top-dose activity change, negative = inhibition, usual class: inhibitors. actives 0.1% (n = 60,000). AID 927; also: potency is read from the fitted curve at half-maximal effect; nearly all actives have a fitted effect of over 60% in size
# Target sequence (O75604 whole entry, looked up): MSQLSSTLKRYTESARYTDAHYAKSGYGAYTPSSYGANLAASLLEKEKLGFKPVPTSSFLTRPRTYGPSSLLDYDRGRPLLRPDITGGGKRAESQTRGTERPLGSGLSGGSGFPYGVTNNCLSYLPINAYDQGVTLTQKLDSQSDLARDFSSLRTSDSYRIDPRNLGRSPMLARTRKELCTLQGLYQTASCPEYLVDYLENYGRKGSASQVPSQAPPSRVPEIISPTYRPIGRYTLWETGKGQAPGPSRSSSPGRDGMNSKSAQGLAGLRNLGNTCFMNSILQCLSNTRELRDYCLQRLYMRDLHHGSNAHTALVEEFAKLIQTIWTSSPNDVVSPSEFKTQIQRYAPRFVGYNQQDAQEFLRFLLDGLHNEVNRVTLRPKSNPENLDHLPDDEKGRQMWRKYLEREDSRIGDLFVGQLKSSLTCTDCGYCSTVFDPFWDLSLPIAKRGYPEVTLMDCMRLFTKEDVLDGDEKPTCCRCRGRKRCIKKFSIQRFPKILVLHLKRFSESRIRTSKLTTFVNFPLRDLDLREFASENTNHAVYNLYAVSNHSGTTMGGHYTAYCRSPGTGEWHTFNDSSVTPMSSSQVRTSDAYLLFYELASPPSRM
#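 Inhibition is measured in a cell-free coupled assay with 20 nM USP2 core, 20 nM Ub-PLA2 and 20 uM NBD C6-HPC, 2.5 h incubation. Activity normalized to NEM control.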
# GFP derepression = derepresses silenced GFP locus in mouse C127i cells; AID 597; actives 0.09% (n = 68,000); mouse C127i GFP locus derepression, cytometry, 30 h; Potency, µM (series often up to 46.1 µM), for inactives: top-dose GFP derepression (activation); also: % of control where 0% means no effect
#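 Derepression screen: silenced CMV-GFP reporter in murine C127i cells, 30 h compound incubation at 37 C, washed cells imaged by laser-scanning cytometer to enumerate GFP-expressing objects of 20 to 120 um.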
# Hsp90 TPR2A CRC = confirmation and counter-screen of Hsp90 TPR2A co-chaperone interaction disrupters | shares compounds with Hsp90 Hop PPI | AlphaScreen TPR2A-His6 / biotin-Hsp90 peptide binding | activity, negative = inhibition, % at 40 µM or 46 µM, hits read low | actives 100% (n = 45);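 active = compound lowering the Hsp90 and TPR2A binding signal, whether or not the linker counterscreen also flagged it as an artifact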
# * marks the source's active call; other numbers are inactive results; ? = inconclusive; nt = no result given; + = active, no number; ! = a repeat was not active; [ ] = remark or other dose. Unless noted, calls follow the shape of the dose curve; as a rule, active = well fitted curve in the direction sought with a large enough effect; inconclusive = small, poorly fitted or top-dose-only effect, or another doubt; inactive = no such curve, though single readings can be large; an effect the other way counts as inactive or inconclusive.
SMILES,HBB splice mod,Hsp90 Hop PPI,Ub-GFP proteasome,USP2a inh,GFP derepression,others
NC(N)=Nc1ccc2[nH]c3c(c2c1)C[C@]1(O)[C@@H]2Cc4ccc(O)c5c4[C@]1(CCN2CC1CC1)[C@H]3O5,3.0%,-22.9%,1.6%,-2.4%,-0.1%,
Cc1c2ccncc2c(C)c2c1[nH]c1ccccc12,12.6µM*,8.4%[26 µM],-4.8%[20.5 µM],1.5%,12.6µM*!,
Cn1ncnc2c(=O)n(C)c(=O)nc1-2,0.3%,0.794µM*,-13.9%,-29.4%,4.0%,Hsp90 TPR2A CRC=+
O=C(O)[C@H]1[C@H](C(=O)O)[C@H]2CC[C@@H]1O2,1.4%,-5.8%,2.9%,-5.1%,-2.2%,
CSC([N-]/N=C/c1cccc(C)n1)=[S]=[Cu].CS[C@H]([S-])[N-]/N=C/c1cccc(C)n1,3.5%[9.22 µM],3.16µM*,5.5%[9.17 µM],nt,0.2%[9.22 µM],
CC(=O)O.CC(=O)O.[Cd],nt,nt,nt,2.51µM*,nt,
O=c1[nH]c(=O)n(Cc2ccccc2)c(O)c1C=NCCCn1ccnc1,5.7%[1.84 µM],15.8µM*,15.6%,-1.0%,0.0%,
c1ccc2c(c1)[nH]c1cnccc12,nt,nt,nt,-11.0%,6.2%[20.6 µM],
COC(=O)[C@@H]1C[C@@H]1[C@@H](NP(=O)(c1ccccc1)c1ccccc1)c1ccccc1,0.4%,-8.5%,nt,nt,nt,
CC(=O)Nc1nnc(SCC(=O)NCCOc2ccccc2)s1,-1.2%,-3.4%,-6.4%,7.94µM*,6.9%,
O=c1c(O)c(-c2ccc(O)c(O)c2)oc2cc(O)cc(O)c12,0.9%[20.6 µM],12.6µM*!,-1.3%,46.4%[17.1 µM],-0.9%,
CC(C)C[C@H]1C(=O)N2CCC[C@@H]2[C@]2(O)O[C@](NC(=O)[C@H]3C=C4c5cccc6[nH]cc(c56)C[C@H]4N(C)C3)(C(C)C)C(=O)N12,nt,?,-1.1%,nt,-2.5%[9.22 µM],
CN(C)c1ccc(N=Nc2ccccc2)cc1,-0.4%,12.6µM*,nt,nt,nt,
O=C1NC(=O)C(=O)C(=O)N1,nt,nt,nt,10µM*,nt,
Cc1ccc(OP(=O)(Oc2ccc(C)cc2)Oc2ccc(C)cc2)cc1,-0.8%,15.8µM*,nt,nt,nt,
O=[N+]([O-])c1ccc(O[C@H]2O[C@@H](CO)[C@@H](O)[C@@H](O)[C@@H]2F)c([N+](=O)[O-])c1,2.3%,-6.5%,4.9%,-0.4%,0.0%,
CC(C)(C)C(=O)C1C(=O)c2ccccc2C1=O,15.8µM*,-5.2%,nt,nt,nt,
C/C=C(\C)C(=O)O[C@@H]1C(C)=C2[C@H]([C@@H]1OC(=O)CCCCCCC)[C@@](C)(OC(C)=O)C[C@@H](OC(=O)CCC)[C@@]1(O)[C@H]2OC(=O)[C@]1(C)O,1.0%,-11.9%,-1.7%,-14.1%,-1.1%,
CC[C@H](CO)NC(=O)[C@@H]1C=C2c3cccc4c3c(cn4C)C[C@@H]2N(C)C1,0.7%,-10.3%,3.9%,-0.6%,-2.2%,
O=c1[nH]c(=O)n(CCc2ccccc2)c(O)c1C=NCCCn1ccnc1,nt,nt,nt,nt,2.4%[20.6 µM],
CN(C)c1ccc(N=O)cc1,-0.6%,-5.6%,nt,nt,nt,
C=CCN1CCc2cccc3c2[C@@H]1Cc1ccc(O)c(O)c1-3,0.7%,?,-2.4%,14.1%,-1.7%,
